Bioassay records from PubChem.
Hits are enriched below; roughly 12% of the tested compounds scored in any of these assays.
BAZ2B block: BAZ2B (human) inhibition; Q9UIF8; AlphaScreen BAZ2B-H3K14Ac peptide displacement; Potency, µM (top dose mostly 114 µM), inactives show top-dose activity change, negative = inhibition, usual class: inhibitors; actives 4.4% (n = 360,000); AID 504333; also: % is scaled to controls: 0 for no effect and ±100 for the full control effect; nearly all actives have a fitted effect of over 60% in size
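In this displacement format the biotinylated H3(5-23) peptide acetylated at Lys14 serves as ligand at 50 nM, with BAZ2B at 50 nM in PBS pH 7.4 containing 0.01% Tween-20. Donor and acceptor beads are 10 ug/mL final.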
G9a inh: blocks human histone lysine methyltransferase G9a | Q96KQ7 | G9a H3K9 monomethylation, AlphaScreen, 2 h | Potency, µM (highest dose often 102 µM), for the others: top-dose activity, negative = inhibition, usual class: inhibitors | actives 8.8% (n = 350,000); also: % is scaled to controls: 0 for no effect and ±100 for the full control effect; nearly all actives have a fitted effect of over 75% in size
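Chemiluminescent proximity detection of H3K9 monomethylation, read after 10 min bead incubation in the dark. Reaction: 20 nM G9a, 500 nM biotin-H3K9 peptide, 20 uM SAM cofactor, 2 h, room temperature, following 15 min enzyme-compound preincubation.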
Sfp PPTase inh: inhibitors of Bacillus subtilis Sfp phosphopantetheinyl transferase. Biochemical Sfp PPTase activity, qHTS. Potency, µM, for inactives: largest response in the series, negative = inhibition, hits mostly inhibitors. actives 3.5% (n = 310,000);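 also: the enzyme is Sfp with the accession as filed and its product quenches rhodamine fluorescence; 0% = enzyme reaction without inhibitor and -100% = no enzyme wells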
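Reaction rates are the 30-min fluorescence difference (ex 525, em 598 nm) in wells containing 15 nM Sfp, 5 uM rhodamine-CoA and 12.5 uM BHQ-2-YbbR at pH 7.6 with 10 mM MgCl2.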
HP1b chromo inh: inhibitors of HP1-beta chromodomain binding to methylated histone tails | AlphaScreen HP1-beta / biotin-H3K9me3 peptide binding | Potency, µM (top dose mostly 114 µM), for the others: at the top dose activity change, negative = inhibition, usual class: inhibitors | actives 0.56% (n = 390,000); also: nearly all actives have a fitted effect of over 70% in size
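AlphaScreen: HP1-beta (50 nM) preformed 30 min with biotin-H3(1-18)K9me3 peptide (50 nM) in PBS pH 7.4, 0.01% Tween-20. Compound added for 30 min at RT, then streptavidin donor/nickel chelate acceptor beads (10 ug/mL) for 30 min.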
JMJD2A Tudor inh: inhibitors of human JMJD2A Tudor domain | O75164 | AlphaScreen JMJD2A-Tudor / H3K4me3 peptide binding | Potency, µM (doses to about 114 µM), inactives show at the highest dose activity change, negative = inhibition, most hits filed as inhibitors | actives 4.4% (n = 390,000); also: % is scaled to controls: 0 for no effect and ±100 for the full control effect; nearly all actives have a fitted effect of over 50% in size
* = called active by the depositor; [ ] = remark or other dose. Calls follow the shape of the dose curve; as a rule, active = well fitted curve in the direction sought with a large enough effect; inconclusive = small, poorly fitted or top-dose-only effect, or another doubt; inactive = no such curve, though single readings can be large; an effect the other way counts as inactive or inconclusive. Potency is read from the fitted curve at half-maximal effect.

Screening COc1ccc(N(Cc2cccs2)C(=O)c2ccco2)cc1 returned BAZ2B block -10%, G9a inh 3%[59 µM], HP1b chromo inh 38% and JMJD2A Tudor inh 0%.
O=C(Nc1ccccc1)/C(=C/c1ccc([N+](=O)[O-])cc1)NC(=O)c1ccco1 was read as BAZ2B block -23%, G9a inh 18µM*, Sfp PPTase inh -3%, HP1b chromo inh 19% and JMJD2A Tudor inh 1%.
Screening CCNS(=O)(=O)c1ccc(C(=O)OCc2cc(=O)oc3cc(OC)ccc23)cc1 returned BAZ2B block -14%, G9a inh inconclusive, Sfp PPTase inh 2%, HP1b chromo inh -6% and JMJD2A Tudor inh -20%.
`COc1cc(NC(=O)C2CCN(S(=O)(=O)c3cccc4nonc34)CC2)cc(OC)c1` gave BAZ2B block -10%, G9a inh 22%[12.7 µM], Sfp PPTase inh 2%, HP1b chromo inh 16% and JMJD2A Tudor inh -25%.
COc1ccc(CCNC(=O)CCCCCN2C(=O)c3ccccc3C2=O)cc1 was read as BAZ2B block 2%, G9a inh 20%, Sfp PPTase inh 3%, HP1b chromo inh 8% and JMJD2A Tudor inh 0%.
Screening Cc1cc(N)c2ccccc2[n+]1CCCCCCCCCCCCCC[n+]1c(C)cc(N)c2ccccc21 returned G9a inh 0.4µM*.
`CCC(=O)c1cc(F)ccc1OCC(=O)N1CCN(c2ccc(F)cc2)CC1` gave BAZ2B block -37%, G9a inh -24%, Sfp PPTase inh 9%, HP1b chromo inh 45% and JMJD2A Tudor inh -5%.
Cc1cc(C)c2nc(NNC(=O)c3ccc(S(=O)(=O)N4CCCCC4)cc3)sc2c1 was read as BAZ2B block inconclusive, G9a inh 25µM*, Sfp PPTase inh inconclusive, HP1b chromo inh 9% and JMJD2A Tudor inh inconclusive.
For COc1ccc(Oc2nc3c(c(=O)n(C)c(=O)n3C)n2Cc2ccc(Cl)cc2Cl)cc1 the results were BAZ2B block -20%, G9a inh -27%[59 µM], HP1b chromo inh 29% and JMJD2A Tudor inh -30%.
Screening CCOC(=O)CCNCc1ccc(OC)c(OC)c1 returned BAZ2B block 3%, G9a inh 5%[12.7 µM], Sfp PPTase inh -2%, HP1b chromo inh 14% and JMJD2A Tudor inh -15%[11.4 µM].
CN1CCN(Cc2nc(-c3cccs3)no2)CC1c1ccccc1 (stereo not given) was read as BAZ2B block -5%, Sfp PPTase inh -1%, HP1b chromo inh 30% and JMJD2A Tudor inh -16%.
CCCCc1ccc(N=N/C(C(=O)Nc2ccc(NC(C)=O)cc2OC)=C(/C)O)cc1 was read as BAZ2B block inconclusive, G9a inh 35µM*, Sfp PPTase inh -14%, HP1b chromo inh -20% and JMJD2A Tudor inh inconclusive.
`Cc1onc(-c2ccccc2)c1C(=O)N1CCCC(C(F)(F)F)C1` (stereo not given) gave BAZ2B block -5%, G9a inh 20%, Sfp PPTase inh 20%, HP1b chromo inh 34% and JMJD2A Tudor inh -1%.
`CCOc1ccc(NC(=O)CSc2nnc(Cc3ccccc3)c(=O)n2N)cc1` gave BAZ2B block -6%, G9a inh -29%, HP1b chromo inh 31% and JMJD2A Tudor inh -14%.
Screening O=C(CSc1ncccn1)NCc1ccc(F)cc1 returned G9a inh 14%[59 µM], Sfp PPTase inh 10%, HP1b chromo inh 31% and JMJD2A Tudor inh -7%.
For Cc1cc(OCc2nc3ccccc3s2)ccc1N the results were BAZ2B block 40µM*, G9a inh 10µM*, Sfp PPTase inh 20µM*, HP1b chromo inh inconclusive and JMJD2A Tudor inh inconclusive.
Screening O=C(O)CCN1C(=O)C2CCCCC2C1=O (stereo not given) returned BAZ2B block -3%, G9a inh -63%, Sfp PPTase inh 2%, HP1b chromo inh 36% and JMJD2A Tudor inh -9%.
`O=S(=O)(Nc1cc(F)ccc1F)c1cccc2nsnc12` gave BAZ2B block 4%, Sfp PPTase inh 4%, HP1b chromo inh 28% and JMJD2A Tudor inh -23%.
COc1ccc2c(c1)-c1nc(/N=C/c3c(O)ccc4ccccc34)sc1CC2 was read as BAZ2B block inconclusive, G9a inh 1.6µM*, Sfp PPTase inh -26%, HP1b chromo inh inconclusive and JMJD2A Tudor inh 40µM*.
Screening OCCN1CCN(C(=S)c2ccc(Br)cc2)CC1 returned BAZ2B block -2%, G9a inh 22µM*, Sfp PPTase inh 32µM*, HP1b chromo inh 0% and JMJD2A Tudor inh -10%.
COc1ccccc1NS(=O)(=O)c1ccc2[nH]c(=O)[nH]c2c1 was read as BAZ2B block -26%, G9a inh 18%, Sfp PPTase inh -4%, HP1b chromo inh 69% and JMJD2A Tudor inh -1%.
For Cc1cccc(NC(=O)c2ccc3c(c2)CCN3S(=O)(=O)c2ccccc2)c1C the results were BAZ2B block 0%, G9a inh 6%[59 µM], HP1b chromo inh 21% and JMJD2A Tudor inh -9%.
Screening Cc1ccc2c(c1)c(C)cc[n+]2Cc1ccccc1 returned BAZ2B block 7%, G9a inh 50µM*, Sfp PPTase inh 18%, HP1b chromo inh 13% and JMJD2A Tudor inh -8%.
For Nc1c(C(=O)NCc2ccccc2)c2nc3ccccc3nc2n1CCCN1CCOCC1 the results were BAZ2B block 2%, G9a inh 30%, Sfp PPTase inh -22%, HP1b chromo inh 101% and JMJD2A Tudor inh 30%.
CCOc1ncccc1C(=O)N1CCN(c2cc(Cl)ccc2C)CC1 was read as BAZ2B block -9%, G9a inh 7%, Sfp PPTase inh 6%, HP1b chromo inh -23% and JMJD2A Tudor inh 50µM*.
`CCN(CC)c1ccc(/C=C/c2cccc[n+]2C)c(OC)c1` gave BAZ2B block 50µM*, G9a inh 35µM*, Sfp PPTase inh -1%, HP1b chromo inh -18% and JMJD2A Tudor inh 18µM*.
Screening NC(=O)C1CCN(C(=O)c2cc(Cl)c3c(c2)OCCO3)CC1 returned HP1b chromo inh 29% and JMJD2A Tudor inh -6%.
`Cc1ccccc1S(=O)Cc1ccc(C(=O)N2CCN(c3cccc(C)c3C)CC2)o1` (stereo not given) gave BAZ2B block inconclusive, G9a inh inconclusive, HP1b chromo inh -8% and JMJD2A Tudor inh -35%.
Screening O=C(/C=C/c1ccc(Cl)cc1)NC(=S)Nc1ccc(N2CCOCC2)c(Cl)c1 returned BAZ2B block 5%, G9a inh 22µM*, Sfp PPTase inh inconclusive, HP1b chromo inh inconclusive and JMJD2A Tudor inh inconclusive.
Screening Cc1ccc(S(=O)(=O)N(C)C(C)CCc2ccco2)cc1 (stereo not given) returned BAZ2B block 7%, G9a inh 12%[12.7 µM], HP1b chromo inh 23% and JMJD2A Tudor inh 2%.
For O=C1CCCC(O)=C1Sc1ccccc1C(=O)O the results were BAZ2B block 79µM*, G9a inh 25µM*, Sfp PPTase inh 56µM*, HP1b chromo inh 25µM* and JMJD2A Tudor inh 22µM*.
